These results are taken from PubChem BioAssay (Tox21).

Structures are written as SMILES. Several values for one entry are separate records, joined by “and”; a condition that tells them apart may be missing. Equal entries are not always repeated. Inconclusive results are not listed. Some compounds were tested as several samples or in several runs, with calls that do not always agree. Activity calls are given as the source filed them. Unless noted, calls follow the shape of the dose curve; as a rule, active = well fitted curve in the direction sought with a large enough effect in the repeat runs; inconclusive = weak or mixed curves; inactive = no such curve, though single readings can be large; an effect the other way counts as inactive or inconclusive.

Assay [1] in a line: A CellTox Green Cytotoxicity Assay to monitor cytotoxicity in HepG2 cells - 0 hour (AID 1224882). Also: nearly all actives have a fitted effect of over 35% in size. Also: potency is read from the fitted curve at half-maximal effect. In a few lines:
(§1)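 Measurements at 0, 8, 16, 24, 32 and 40 h of treatment captured CellTox Green fluorescence in HepG2 cells that had been co-plated with reagent and preincubated 5 h at 37 C/5% CO2.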

A short description of assay [2]: A CellTox Green Cytotoxicity Assay to monitor cytotoxicity in HepG2 cells - 32 hour (AID 1224883). Also: nearly all actives have a fitted effect of over 50% in size. Also: potency is read from the fitted curve at half-maximal effect. In a few lines: as §1
Assay [3] in a line: A CellTox Green Cytotoxicity Assay to monitor cytotoxicity in HEK293 cells - 8 hour (AID 1224884). Also: nearly all actives have a fitted effect of over 35% in size. Also: potency is read from the fitted curve at half-maximal effect. In a few lines: (§2)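 Tox21 screen in HEK293: membrane-impermeant cyanine dye fluoresces on binding dead-cell DNA; compound pinned 5 h post-seeding, plates held at 37 C, signal read repeatedly through 40 h.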
A short description of assay [4]: qHTS RealTime-Glo MT Cell Viability Assay in HEK293 cells - 24 hour (AID 1224886). Also: nearly all actives have a fitted effect of over 50% in size. Also: potency is read from the fitted curve at half-maximal effect. As to activity change, negative = cytotoxicity: top concentration of the series differs between compounds. In a few lines: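 Nonlytic real-time viability readout: viable cells convert prosubstrate to NanoLuc substrate, giving luminescence proportional to live cell number. HEK293, 600 cells/well, compound added after 5 h, continuous culture at 37 C.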
Background: Quantitative high-throughput screening tests each substance at several concentrations.

The nature of assay [5]: qHTS RealTime-Glo MT Cell Viability Assay in HEK293 cells - 8 hour (AID 1224887). Also: nearly all actives have a fitted effect of over 50% in size. Also: potency is read from the fitted curve at half-maximal effect. As to activity change, negative = cytotoxicity: top concentration of the series differs between compounds. In a few lines:
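HEK293 + NanoLuc + prosubstrate, 600 cells/well; 5 h, 37 C/5% CO2; compound 23 nL in DMSO by pintool; 37 C; luminescence read at 0, 8, 16, 24, 32 and 40 h time points.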

The nature of assay [6]: qHTS RealTime-Glo MT Cell Viability Assay in HepG2 cells - 0 hour (AID 1224889). Also: nearly all actives have a fitted effect of over 50% in size. In a few lines: (§3)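 Luminescence read-out: viable HepG2 cells reduce a prosubstrate to a NanoLuc substrate, giving a signal proportional to live cell number. Reads taken at 0, 8, 16, 24, 32 and 40 h of compound exposure at 37 C.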
Assay [7] is described as follows: A CellTox Green Cytotoxicity Assay to monitor cytotoxicity in HepG2 cells - 8 hour (AID 1224890). Also: nearly all actives have a fitted effect of over 45% in size. Also: potency is read from the fitted curve at half-maximal effect. In a few lines:
as §1

The nature of assay [8]: qHTS assay to identify small molecule antagonists of the estrogen receptor alpha (ER-alpha) signaling pathway using the BG1 cell line in the presence of 0.1 nM 17-beta-estradiol - cell viability counter screen (AID 1259241). Also: nearly all actives have a fitted effect of over 40% in size. Also: potency is read from the fitted curve at half-maximal effect. In a few lines:
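Live-cell protease activity (CellTiter-Fluor fluorescence, 30 min) was read in the same wells after VM7Luc4E2 cells had been exposed to compounds with 0.1 nM 17beta-estradiol for 22 hr at 37C.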

For assay [9], the target named is Androgen receptor (Homo sapiens) (UniProt P10275). In words: qHTS assay to identify small molecule antagonists of the androgen receptor (AR) signaling pathway using the MDA cell line in the presence of 0.5 nM R1881 (AID 1259243). Also: nearly all actives have a fitted effect of over 50% in size. Also: potency is read from the fitted curve at half-maximal effect. In a few lines: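 With R1881 held at 0.5 nM (final), compound effects on MMTV-luciferase expression in MDA-kb2 cells were scored by luminescence after a 16 hr, 37C incubation.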
Sequence of Androgen receptor (Homo sapiens) (P10275 whole entry, looked up): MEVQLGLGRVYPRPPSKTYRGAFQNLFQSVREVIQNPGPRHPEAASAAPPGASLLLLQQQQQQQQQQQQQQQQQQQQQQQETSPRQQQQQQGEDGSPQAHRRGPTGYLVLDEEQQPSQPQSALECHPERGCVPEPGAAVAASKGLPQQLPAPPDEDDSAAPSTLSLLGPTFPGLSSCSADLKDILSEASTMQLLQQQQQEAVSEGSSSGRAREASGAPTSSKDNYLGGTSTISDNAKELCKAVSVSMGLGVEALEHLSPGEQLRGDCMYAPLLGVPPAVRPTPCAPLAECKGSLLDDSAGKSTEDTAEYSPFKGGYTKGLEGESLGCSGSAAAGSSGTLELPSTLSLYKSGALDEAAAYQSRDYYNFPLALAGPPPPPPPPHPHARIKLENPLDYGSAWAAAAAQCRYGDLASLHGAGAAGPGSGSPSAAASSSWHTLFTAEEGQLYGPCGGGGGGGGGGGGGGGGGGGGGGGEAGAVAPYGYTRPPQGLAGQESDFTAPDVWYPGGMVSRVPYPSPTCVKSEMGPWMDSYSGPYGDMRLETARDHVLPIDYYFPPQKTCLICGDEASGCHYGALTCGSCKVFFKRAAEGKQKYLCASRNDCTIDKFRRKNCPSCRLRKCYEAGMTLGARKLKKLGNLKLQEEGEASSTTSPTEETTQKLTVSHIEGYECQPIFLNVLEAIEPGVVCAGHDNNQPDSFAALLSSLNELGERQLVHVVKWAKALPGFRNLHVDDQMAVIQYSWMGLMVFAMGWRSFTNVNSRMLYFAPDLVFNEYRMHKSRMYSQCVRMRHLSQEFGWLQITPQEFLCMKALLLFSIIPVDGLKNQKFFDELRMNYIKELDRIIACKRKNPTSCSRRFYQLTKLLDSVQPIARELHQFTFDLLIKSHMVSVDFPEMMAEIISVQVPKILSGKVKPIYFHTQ

Assay [10] concerns the target Estrogen receptor (Homo sapiens) (UniProt P03372). Kind of assay: qHTS assay to identify small molecule antagonists of the estrogen receptor alpha (ER-alpha) signaling pathway using the BG1 cell line in the presence of 0.1 nM 17-beta-estradiol (AID 1259244). Also: nearly all actives have a fitted effect of over 50% in size. Also: potency is read from the fitted curve at half-maximal effect. In a few lines:
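Compounds were tested against 0.1 nM (final) 17beta-estradiol in VM7Luc4E2 cells, which express full-length ER-alpha and an ERE-luciferase reporter; luminescence was recorded following 22 h exposure.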

A short description of assay [11]: qHTS assay to identify small molecule HDAC inhibitors (AID 1259364). Also: potency is read from the fitted curve at half-maximal effect.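 Also: wild-type HCT-116 cells with endogenous class I/II HDAC activity; nearly all actives have a fitted effect of over 45% in size.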 As to activity change, negative = inhibition: top concentration of the series differs between compounds. In a few lines:
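Screening used wild-type human colon HCT-116 cells incubated overnight, dosed with compounds for 2 hours, and assayed with a homogeneous luminogenic HDAC I/II reagent for 30 minutes at room temperature.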

Assay [12] can be described thus: qHTS assay to identify small molecule HDAC inhibitors - cell viability counter screen (AID 1259365). Also: nearly all actives have a fitted effect of over 50% in size. Also: potency is read from the fitted curve at half-maximal effect. As to activity change, negative = cytotoxicity: series mostly up to about 92 µM. In a few lines:
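HCT-116 (wild type), 1,500 cells/well, overnight 37C/5% CO2; compound in DMSO 2hr; CellTiter-Glo 30min RT; luminescence read.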

Assay [13] is described as follows: qHTS assay to identify small molecule antagonists of the sonic hedgehog signaling (Shh) pathway - cell viability counter screen (AID 1259367). Also: nearly all actives have a fitted effect of over 55% in size. Also: potency is read from the fitted curve at half-maximal effect. In a few lines: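 Cytotoxicity was assessed in parallel with Shh reporter activity by measuring live-cell protease fluorescence (CellTiter-Fluor) in NIH/3T3 cells stably carrying Gli1-Luc, treated with compound under conditioned medium stimulation for 23 hr plus 1 hr reagent incubation.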

Assay [14] in a line: qHTS assay to identify small molecule agonists of the sonic hedgehog signaling (Shh) pathway (AID 1259368; calls by dose curve;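 also: NIH/3T3-derived 3T3Gli1-Luc cells carrying a stable Gli1-driven firefly luciferase reporter; series mostly up to about 92 µM; nearly all actives have a fitted effect of over 15% in size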). In a few lines: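 Hedgehog pathway agonism scored by increased firefly luciferase luminescence in 3T3Gli1-Luc cells treated 24 hr at 37 C; detection used a 30 min room-temperature reagent incubation.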
Assay [15] in a line: qHTS assay to identify small molecule antagonists of the sonic hedgehog signaling (Shh) pathway (AID 1259369; calls by dose curve; also: nearly all actives have a fitted effect of over 45% in size; also: potency is read from the fitted curve at half-maximal effect). In a few lines: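 NIH/3T3 stable Gli1-Luc clone, 2,000 cells/well, 4hr settle; cpd + conditioned medium 24hr; Luc reagent 30min RT; luminescence.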
Assay [16] is described as follows: A CellTox Green Cytotoxicity Assay to monitor cytotoxicity in HEK293 cells - 16 hour (AID 1224888). Also: nearly all actives have a fitted effect of over 35% in size. Also: potency is read from the fitted curve at half-maximal effect. In a few lines:
as §2

Assay [17] in a line: qHTS RealTime-Glo MT Cell Viability Assay in HepG2 cells - 16 hour (AID 1224885). Also: nearly all actives have a fitted effect of over 50% in size. Also: potency is read from the fitted curve at half-maximal effect. In a few lines: as §3
Assay [18] can be described thus: qHTS assay to identify small molecule antagonists of the androgen receptor (AR) signaling pathway using the MDA cell line in the presence of 0.5 nM R1881 - cell viability counter screen (AID 1259242). Also: nearly all actives have a fitted effect of over 45% in size. Also: potency is read from the fitted curve at half-maximal effect. In a few lines:
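Concentration-response screen of compounds for toxicity in MDA-kb2 reporter cells: 16 hr at 37C with 0.5 nM R1881, endpoint live-cell protease fluorescence measured in the reporter wells.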

Assay [19] is described as follows: qHTS assay to identify small molecule agonists of the sonic hedgehog signaling (Shh) pathway - cell viability counter screen (AID 1259366). Also: nearly all actives have a fitted effect of over 50% in size. Also: potency is read from the fitted curve at half-maximal effect. In a few lines: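 CellTiter-Fluor fluorescence read-out, 1 hr at 37C, added after 23hr compound exposure. Cells: 3T3 Gli1-Luc, an NIH/3T3 clone with stably integrated Gli1-Luc reporter, plated 4hr before compound.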
The nature of assay [20]: qHTS assay to identify small molecule phospholipidosis (PLD) inducers (AID 1259344; active = well fitted curve in the direction sought with a large enough effect; an effect the other way counts as inactive or inconclusive). In a few lines: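 Cells (HepG2, 900 per well) attach for 4 h, receive LipidTOX Red and compound together, incubate 24 h at 37 C, are fixed 30 min with paraformaldehyde/Hoechst, then imaged at one site per well.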
% is scaled to controls: 0 for no effect and ±100 for the full control effect.

Sequence of Estrogen receptor (Homo sapiens) (P03372 whole entry, looked up): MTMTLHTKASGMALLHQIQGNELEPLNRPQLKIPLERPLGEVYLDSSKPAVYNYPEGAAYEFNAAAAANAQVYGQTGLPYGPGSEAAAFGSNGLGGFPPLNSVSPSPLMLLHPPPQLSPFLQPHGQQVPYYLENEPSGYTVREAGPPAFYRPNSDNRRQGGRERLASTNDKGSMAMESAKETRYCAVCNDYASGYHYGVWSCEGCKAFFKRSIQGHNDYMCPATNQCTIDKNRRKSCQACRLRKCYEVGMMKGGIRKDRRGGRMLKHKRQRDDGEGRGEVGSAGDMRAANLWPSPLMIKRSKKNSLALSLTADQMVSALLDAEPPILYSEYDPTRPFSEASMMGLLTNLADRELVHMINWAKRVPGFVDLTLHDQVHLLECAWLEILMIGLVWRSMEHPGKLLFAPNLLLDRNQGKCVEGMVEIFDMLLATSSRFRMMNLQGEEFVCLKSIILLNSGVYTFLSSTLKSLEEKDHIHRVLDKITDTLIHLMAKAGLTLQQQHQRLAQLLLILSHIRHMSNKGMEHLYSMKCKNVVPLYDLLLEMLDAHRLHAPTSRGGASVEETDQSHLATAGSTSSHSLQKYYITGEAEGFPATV

For `CCC(C)(C)c1cc(O)c(C(C)(C)CC)cc1O`, the Potency result in assay [1], in assay [3], in assay [6], in [7], in [8] and in [11] was “inactive” in each case. Moreover, the Potency entry in assay [12], in [13] and in [14] was “inactive” throughout. The Potency in assay [2] is 49 µM (active); in [4] it was 21.9 µM (active); in assay [5], 21.9 µM (active); in assay [9], 17.2 µM (active); in assay [10], 68.6 µM (active); in assay [15] it was 6.86 µM (active).
With `Nc1ccc2cc3ccc(N)cc3nc2c1`, the Potency in assay [1] is 49 µM (active) and 23.9 µM (active); in assay [2], 49 µM (active) and 21.3 µM (active); in [3] it was 49 µM (active) and 21.3 µM (active); in [4] it was 2.45 µM (active) and 3.01 µM (active); in [5], 24.5 µM (active); in assay [16] it was 49 µM (active) and 21.3 µM (active). Besides, the Potency in [7] was 49 µM (active) and 21.3 µM (active); in assay [9] it was “inactive and 10.6 µM (active)”. The Potency entry in [6], in assay [11] and in [14] was “inactive” throughout.
Regarding `O=C1OC(OC(=O)c2cccnc2Nc2cccc(C(F)(F)F)c2)c2ccccc21` (configuration not stated), the Potency entry in assay [1], in assay [2], in assay [17], in assay [4], in assay [5] and in assay [16] was “inactive” each time. The Potency entry in assay [6], in [7], in assay [8], in assay [18], in assay [9] and in assay [11] was “inactive” throughout. The Potency result in assay [12], in [13] and in assay [14] was “inactive” throughout.
For `Cc1cnccn1`, the Potency entry in [1], in assay [2], in [17], in [4], in assay [5] and in assay [16] was “inactive” in each case. Besides, the Potency result in [6], in assay [7], in [8], in assay [18], in [9] and in [10] was “inactive” in each case. For the same compound, the Potency result in [11], in [12], in [19], in [13], in assay [14] and in assay [15] was “inactive” throughout.
For the compound `CC=O`, the Potency result in assay [1], in [5], in assay [6], in assay [8], in [11] and in assay [14] was “inactive” throughout. Besides, the Potency in [2] was 36.3 µM (active); in assay [17] it was 51.3 µM (active); in [4], 0.575 µM (active); in assay [16] it was 57.5 µM (active); in assay [7] it was 57.5 µM (active); in assay [18] it was 32 µM (active). Moreover, the Potency in assay [10] was 0.403 µM (active); in [13] it was 28.6 µM (active).
Turning to `NC1(c2ccc(-c3nc4ccn5c(=O)[nH]nc5c4cc3-c3ccccc3)cc2)CCC1`, the Potency entry in assay [1], in [6], in assay [7], in assay [10], in assay [20] and in assay [11] was “inactive” in each case. The Potency result in assay [14] is “inactive”. Moreover, the Potency in assay [2] was 26.8 µM (active); in assay [17], 23.9 µM (active); in [4], 3.01 µM (active); in [5] it was 10.7 µM (active); in assay [18], 33.5 µM (active); in assay [19] it was 13.3 µM (active). Also, the Potency in [15] was 0.0944 µM (active).
Take `CCN=C1C=CC(=C(c2ccc(N(CC)CC)cc2)c2ccc(N(CC)CC)cc2)c2ccccc21`: the Potency result in assay [1] and in [14] was “inactive” each time. Also, the Potency in [2] is 19.4 µM (active); in [17], 19.4 µM (active); in assay [4], 7.71 µM (active); in [5] it was 17.3 µM (active); in assay [16] it was 19.4 µM (active); in [8], 24.2 µM (active). The Potency is 2.71 µM (active) in assay [18]; 0.608 µM (active) in assay [9]; 0.682 µM (active) in assay [10]; 27.1 µM (active) in assay [11]; 34.2 µM (active) in assay [12]; 21.6 µM (active) in assay [19]. Further, the Potency in [15] was 0.0963 µM (active).
In the case of `O=S(O)O`, in assay [1], the cytotoxicity is -14.5% [at 15.8 µM] (inactive). Also, the cytotoxicity increase in assay [2] was -11% [at 15.8 µM] (inactive); in [7] it was -4.46% [at 15.8 µM] (inactive). Besides, in [17], the activity change, negative = cytotoxic was 2.97% [at 15.8 µM] (inactive). The activity change, negative = cytotoxicity in assay [4] was 11.2% [at 15.8 µM] (inactive); in [5], 3.5% [at 15.8 µM] (inactive); in [6] it was -7.74% [at 15.8 µM] (inactive); in assay [8], 0.521% [at 19 µM] (inactive); in assay [12], 2.88% [at 19 µM] (inactive). In addition, the activity change was 1.02% [at 15.8 µM, stronger effect = higher value] (inactive) in assay [16] and -1.4% [at 18.9 µM, stronger effect = higher value] (inactive) in [14]. Also, the viability change, negative = cytotoxic is 4.5% [at 19 µM] (inactive) in assay [18] and 2.93% [at 19 µM] (inactive) in assay [19]. Besides, the activity change, negative = inhibition in assay [10] was -4.06% [at 19 µM] (inactive); in [15], 12.9% [at 19 µM] (inactive).
